95 compounds from PubChem BioAssay AID1626 (SRMLSC, 2009) can be followed below.

By inhibition is commonly meant the relative decrease from the control value, in per cent.

About 2,000 (0.91%) of roughly 220,000 compounds were called active. Roughly 2% stayed inconclusive and do not appear here. These entries were drawn from the full list. Measured potencies and affinities stand elsewhere. Unmarked numbers belong to inactive results. Cut-off read from the data, not from the text of the source: inconclusive = inhibition above about 80% without an active follow-up result; inactive = below that; test concentration not stated here.

The nature of the assay: M. tuberculosis H37Rv growth inhibitors, H37Rv strain (AID 1626).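 Note: bacteria incubated seven days before Alamar blue readout; 0% = bacteria only wells and 100% = bacteria with antibiotic wells.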 The following applies: hits give high values, concentration not given here.
Regarding `O=C(Nc1c(-c2cccs2)nc2ccccn12)c1ccc2ccccc2c1`, the inhibition was 0.95%.

As for `CCC(CC)C(=O)Nc1cccc(-c2nc3ccccc3o2)c1`, the inhibition is 0.04%.

With `CCN(CC)C(=O)CC(c1ccccc1)c1ccco1` (stereo not given), the inhibition is -14.2%.

In the case of `Cc1cc(C)nc(N(C#N)CCOc2ccc(Cl)cc2)n1`, the inhibition is -4.66%.

As to `Cn1c(=O)c2c(nc(SCCN3CCCCC3)n2Cc2ccccc2)n(C)c1=O`, the inhibition was -2.51%.

Take `CC(C)C(NC(=O)c1ccccc1F)C(=O)Nc1ccc2c(c1)OCO2` (stereo not given): the inhibition is 1.73%.

In the case of `CN(C)C(=O)/C(=C\c1cccc(Oc2ccccc2)c1)NC(=O)c1ccccc1`, the inhibition is 4.22%.

As for `C/C(=N\NC(=O)c1cc(-c2cccnc2)nc2ccccc12)c1ccccc1O`, the inhibition is 2.39%.

For `O=C(OCC(=O)N1CCCCC1)c1ccccc1SCC(=O)N1CCCCC1`, the inhibition is 9.57%.

`O=C(COc1ccc(Cl)cc1)OCC(=O)N1CCCC1`: the inhibition was 0.56%.

With `O=C(COc1ccc(Cl)cc1)OCC(=O)N1CCCCCC1`, the inhibition was 7.95%.

Consider `CCC1CCCCN1C(=O)CCCOc1ccccc1` (stereo not given), for which the inhibition was -1.7%.

As for `O=C(OCC(=O)N1CCCC1)c1cc(Br)ccc1Cl`, the inhibition is 7.39%.

As for `O=C(COC(=O)c1cc(Br)ccc1Cl)NC1CC1`, the inhibition was 26.2%.

As for `CCC1CCCCN1C(=O)COC(=O)c1n[nH]c2ccccc12` (stereo not given), the inhibition is -3.06%.

Consider `Cc1cc(C(=O)OCC(=O)N2CCCC2)c2ccccc2n1`, for which the inhibition is -17.2%.

As to `O=C(CNS(=O)(=O)c1ccccc1)Nc1ccc2c(c1)OCO2`, the inhibition was 0.17%.

Consider `O=C(Nc1ccccc1C(=O)N1CCNCC1)c1ccco1`, for which the inhibition is -1.36%.

For the compound `CC1CCc2nn(CC(=O)Nc3c(F)cc(F)cc3Br)cc2C1` (stereo not given), the inhibition was 0.73%.

In the case of `Cc1cc(C(=O)N2CCCC(C(=O)c3cccc(C(F)(F)F)c3)C2)nc(C)n1` (stereo not given), the inhibition is -11%.

Turning to `COc1ccc(Cl)cc1-c1csc(N)n1`, the inhibition is -2.91%.

As for `O=C(CSc1nc2ccc([N+](=O)[O-])cc2[nH]1)c1ccc2ccccc2c1`, the inhibition was 13.4%.

With `Cc1ccc(NS(=O)(=O)c2cc(C(=O)NCc3ccccn3)ccc2Cl)cc1C`, the inhibition is 4.55%.

Turning to `CC(=O)Nc1cccc(NC(=O)c2cc(C)on2)c1`, the inhibition is -10.6%.

Regarding `CC(=O)c1ccc(NC(=O)Cn2nc(C)c([N+](=O)[O-])c2C)cc1`, the inhibition was 2.02%.

For `CN(C)CCN1CC(C(=O)O)CC1=O` (stereo not given), the inhibition is -2.28%.

Regarding `CN1CCN(S(=O)(=O)c2ccc(-c3noc(C4CCN(S(C)(=O)=O)CC4)n3)cc2)CC1`, the inhibition is -1.89%.

In the case of `O=C(Oc1ccc(/C=N/O)cc1)c1ccccc1`, the inhibition is 30.8%.

On to `O=C(O)c1ccc(N/N=C/c2ccc(OC(=O)c3ccccc3Cl)cc2)cc1`, for which the inhibition is 4.34%.

Take `CCc1ccc2[nH]c(O)c(N=NC3=NC(=O)CS3)c2c1`: the inhibition was 1.19%.

Regarding `Cn1c(O)c(N=Nc2nc(-c3ccccc3)cs2)c2ccccc21`, the inhibition is 68%.

As to `COc1ccc(CCNC2CCCCC2)cc1OC`, the inhibition is 5.74%.

As for `O=C(Nc1ccccn1)c1ccc(Br)c(S(=O)(=O)N2CCCCC2)c1`, the inhibition was 4.83%.

Regarding `CCCN(N=Nc1cccc([N+](=O)[O-])c1)c1cccc([N+](=O)[O-])c1`, the inhibition was 1.3%.

Turning to `O=c1cc(-c2ccc(O)cc2)oc2cc(O)cc(O)c12`, the inhibition was -7.5%.

As for `O=c1cc(-c2ccccc2)oc2cc(O)cc(O)c12`, the inhibition was 17.6%.

Take `Cc1cc(OCC(=O)NC(C)C)ccc1Cl`: the inhibition is 8.21%.

`Cc1noc(-c2ccc(C(F)(F)F)cc2)c1NC(=O)Nc1ccc(Cl)cc1`: the inhibition is 13.4%.

Consider `O=C(O)c1cccc(Cn2c(Cl)c(/C=N/NC(=O)c3ccc(O)cc3)sc2=O)c1`, for which the inhibition was -11.5%.

Regarding `O=c1[nH]c(SCc2ccc([N+](=O)[O-])cc2)nc2[nH]ncc12`, the inhibition is -6.17%.

With `CC[C@H]1CC2CN3CCc4c([nH]c5cc(OC)ccc45)[C@](C(=O)OC)(C2)[C@H]13`, the inhibition is -5.98%.

For `CC[C@H]1CC2CN3CCc4c([nH]c5ccccc45)C(C(=O)OC)(C2)C13` (stereo not given in full), the inhibition was 0.73%.

In the case of `COC(=O)C1=C(c2cc3ccccc3o2)C[C@@H]2CC[C@H]1N2C(=O)NC(C)C`, the inhibition was 19.5%.

`Cn1c(NCc2ccco2)nc2c1c(=O)n(Cc1ccc(Cl)cc1)c(=O)n2C`: the inhibition is 7.2%.

For `COc1ccc(CNc2nc3c(c(=O)n(Cc4ccc(Br)cc4)c(=O)n3C)n2C)cc1`, the inhibition is 34.1%.

Turning to `Cn1c(NCc2ccco2)nc2c1c(=O)n(Cc1ccc(Cl)c(Cl)c1)c(=O)n2C`, the inhibition was 6.79%.

Turning to `Cn1c(NCc2ccccc2)nc2c1c(=O)n(Cc1ccccc1)c(=O)n2C`, the inhibition was -5.24%.

Turning to `CC(C)c1nnc(N2C(=O)c3oc4ccccc4c(=O)c3C2c2ccco2)s1` (stereo not given), the inhibition is -6.42%.

In the case of `CC(=O)c1ccc(NC(=O)CSc2nnc(Cn3cnc4ccccc43)o2)cc1`, the inhibition is -0.74%.

For the compound `CCc1cc2cc3c(cc2nc1SCC(=O)Nc1nnc(C)s1)OCCO3`, the inhibition was -4.07%.

Consider `COc1ccc(CNCCC(c2ccc(OC(C)C)cc2)C(C)C)cc1OC` (stereo not given), for which the inhibition is 45.4%.

Take `COc1ccc(CNCCC(c2ccc(F)cc2)c2ccc(OC)cc2)cc1` (stereo not given): the inhibition was 41.6%.

With `COc1ccc(C(CCNCc2ccccc2)c2ccc(F)cc2)cc1` (stereo not given), the inhibition is -2.55%.

Turning to `COc1ccc(C(CCNCc2ccc(OC)c(OC)c2)c2ccc(F)cc2)cc1` (stereo not given), the inhibition was 2.06%.

As to `COc1ccccc1Nc1nc(N)nc(CSC(=S)N2CCCCC2)n1`, the inhibition was 5.54%.

Regarding `CCCc1nnc(SCC(=O)N2CCCCC2C)n1CC` (stereo not given), the inhibition is -2.59%.

For `CCOc1ccc(-c2ccc(SCC(=O)NCC3CCCO3)nn2)cc1` (stereo not given), the inhibition was 3.18%.

Turning to `Cc1cc(=O)[nH]c(SCC(=O)Nc2ccccc2C)n1`, the inhibition is -0.5%.

On to `COc1ccccc1NS(=O)(=O)c1cccc(C(=O)N/N=C(\C)c2ccc(-n3ccnc3)cc2)c1`, for which the inhibition is -7.54%.

With `C/C(O)=C(/C#N)c1nc2ccccc2[nH]1`, the inhibition is 10.1%.

As for `c1ccc2c(N3CCOCC3)nc(N3CCOCC3)nc2c1`, the inhibition is -0.04%.

For the compound `c1ccc2c(NCC3CCCO3)nc(N3CCOCC3)nc2c1` (stereo not given), the inhibition is -4.2%.

Take `CCCCNS(=O)(=O)c1ccc2nc(-c3cccnc3)cc(C(=O)NCCCN(CC)CC)c2c1`: the inhibition is -1.2%.

For `O=C(Nc1ccc2c(c1)OCCO2)c1cccc(S(=O)(=O)N2CCOCC2)c1`, the inhibition was 2.68%.

As to `Cc1ccc(CNC(=O)C2CCCN(Cc3cnn(-c4ccccc4)c3-n3cccc3)C2)cc1` (stereo not given), the inhibition was 3.25%.

For the compound `COc1ccc(CNc2ncnc3cc(Cl)ccc23)cc1OC`, the inhibition is 3.34%.

Turning to `COc1cccc(CNc2ncnc3cc(Cl)ccc23)c1`, the inhibition was 2.79%.

In the case of `COc1ccc(C(=O)C(CCC(CNC(C)(C)C)C(=O)c2ccc(OC)cc2)CNC(C)(C)C)cc1` (stereo not given), the inhibition was 3.24%.

Consider `N#CCSc1nc2ccccc2o1`, for which the inhibition was -5.91%.

Turning to `O=C(CSc1nc2ccccc2o1)N1CCN(C(=O)c2ccco2)CC1`, the inhibition was 8.7%.

As for `O=C(OCC#CCSc1nc2ccccc2s1)c1ccco1`, the inhibition is 74.1%.

Take `O=C(CSc1nc2ccccc2o1)c1cc2ccccc2oc1=O`: the inhibition is 1.02%.

On to `Cc1ccc2c(c1)c1c3n2CCCNC3CCC1` (stereo not given), for which the inhibition is 3.76%.

With `c1ccc2c(c1)c1c3n2CCNC3CCC1` (stereo not given), the inhibition is 3.79%.

As to `CCOC(=O)C(=O)Nc1nc(-c2ccccc2)c(-c2ccccc2)o1`, the inhibition is -0.88%.

Take `COc1cc(OC)cc(C(=O)Nc2ccc(-c3nc4ccccc4o3)cc2)c1`: the inhibition is 16%.

As for `CC(=O)Nc1nc(-c2ccccc2)c(-c2ccccc2)o1`, the inhibition was 56.4%.

Consider `COc1cccc(C(=O)Nc2c(F)c(F)c(F)c(F)c2F)c1`, for which the inhibition was 0.52%.

With `COc1cccc(C(=O)Nc2ccccc2)c1`, the inhibition is -3.26%.

Consider `COc1cc(OC)cc(C(=O)Nc2ccc(-c3nc4ccccc4o3)c(O)c2)c1`, for which the inhibition was 66.5%.

Turning to `CCCCCCN1C=C/C(=C\C=C(C#N)C#N)c2ccccc21`, the inhibition was 34.9%.

Turning to `COc1ccccc1NC(=S)N(CCCN(C)C)Cc1cc2cc3c(cc2[nH]c1=O)OCO3`, the inhibition was -2.36%.

Regarding `CCOC(=O)CN1CC23C=CC(O2)C(C(=O)Nc2ccc(F)c(C)c2)C3C1=O` (stereo not given), the inhibition is -11.9%.

As to `CCCCNC(=O)COC(=O)c1ccc(C)c(NC(=O)c2ccco2)c1`, the inhibition was -7%.

As for `CCN1CCN(C(=O)C(=O)c2c(C)[nH]c3ccccc23)CC1`, the inhibition was 0.56%.

For `O=C(CSc1nnc(CCCN2C(=O)c3cccc4cccc(c34)C2=O)n1-c1ccccc1)N1CCN(CCO)CC1`, the inhibition was -10.9%.

In the case of `O=C1Nc2cc(Cl)cnc2N2CCCC12` (stereo not given), the inhibition is 2.46%.

As to `CCN(CC)CCCNC(=O)Cn1nc([N+](=O)[O-])c(Cl)c1C`, the inhibition was -1.51%.

Regarding `Cc1cccc(N2CCN(C(=O)c3ccc(CNc4c(N5CCC(C)CC5)c(=O)c4=O)cc3)CC2)c1C`, the inhibition is 73.1%.

Consider `CC1CCN(C(=O)c2ccc(CNc3c(N4CCCC4)c(=O)c3=O)cc2)CC1`, for which the inhibition was 78.3%.

Regarding `CC1CCN(c2c(NCc3ccc(C(=O)N4c5ccccc5CC4C)cc3)c(=O)c2=O)CC1` (stereo not given), the inhibition was 7.17%.

`O=C(NCc1ccccc1)c1ccc(CNc2c(N3CCCC3)c(=O)c2=O)cc1`: the inhibition was 3.31%.

In the case of `CCOC(=O)C1CCCN(C(=O)c2ccc(CNc3c(N4CCC(C)CC4)c(=O)c3=O)cc2)C1` (stereo not given), the inhibition is 0.97%.

Turning to `Cc1ccc(CNC(=O)c2ccc(CNc3c(N4CCCC4)c(=O)c3=O)cc2)cc1`, the inhibition is 8.62%.

With `O=[N+]([O-])c1ccc(N2CCC(O)CC2)nc1`, the inhibition was -4.33%.
